For 40 compounds, outcome and AC50 results are on record in PubChem BioAssay (EPA / NIEHS).

Where “and” joins values, the source holds several entries; their conditions need not be identical. Identical values can stand only once. Records with an inconclusive call do not appear. Calls of active or inactive are those of the source. Rule for the calls: active = hit-call score of the fitted dose curve at least 0.9, where 1 is the maximum; inconclusive = response in the unintended direction; inactive = score below 0.9.

For this experiment, the target named is human Peroxisome Proliferator-activated Receptor alpha (PPARa), PPARA (gene 5465) (UniProt Q07869). The experiment in a line: ATG_PPARa_TRANS: Attagene TRANS-FACTORIAL HepG2 Assay for human Peroxisome Proliferator-activated Receptor alpha (PPARa) (AID 2283001).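 For AC50: potency for gain of reporter signal over DMSO so agonist or activator.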 On the procedure: ATG_TRANS is a cell-based, multiplexed-readout assay that uses HepG2, a human liver cell line, with measurements taken at 24 hours after chemical dosing in a 24-well plate.ATG_PPARa_TRANS is one of 30 assay component(s) measured or calculated from the ATG_TRANS assay. It is designed to make measurements of mRNA induction, a form of inducible reporter, as detected with fluorescence intensity signals by Reverse transcription polymerase chain reaction (RT-PCR) and Capillary electrophoresis technology.Data from the assay component ATG_PPARa_TRANS was analyzed into 1 assay endpoint. This assay endpoint, ATG_PPARa_TRANS, was analyzed in the positive analysis fitting direction relative to DMSO as the negative control and baseline of activity. Using a type of inducible reporter, measures of mRNA for gain-of-signal activity can be used to understand the reporter gene at the transcription factor-level as they relate to the gene PPARA. Furthermore, this assay endpoint can be referred to as a primary readout, because this assay has produced multiple assay endpoints where this one serves a reporter gene function. To generalize the intended target to other relatable targets, this assay endpoint is annotated to the nuclear receptor intended target family, where the subfamily is non-steroidal.
Sequence of human Peroxisome Proliferator-activated Receptor alpha (PPARa), PPARA (gene 5465) (Q07869 whole entry, looked up): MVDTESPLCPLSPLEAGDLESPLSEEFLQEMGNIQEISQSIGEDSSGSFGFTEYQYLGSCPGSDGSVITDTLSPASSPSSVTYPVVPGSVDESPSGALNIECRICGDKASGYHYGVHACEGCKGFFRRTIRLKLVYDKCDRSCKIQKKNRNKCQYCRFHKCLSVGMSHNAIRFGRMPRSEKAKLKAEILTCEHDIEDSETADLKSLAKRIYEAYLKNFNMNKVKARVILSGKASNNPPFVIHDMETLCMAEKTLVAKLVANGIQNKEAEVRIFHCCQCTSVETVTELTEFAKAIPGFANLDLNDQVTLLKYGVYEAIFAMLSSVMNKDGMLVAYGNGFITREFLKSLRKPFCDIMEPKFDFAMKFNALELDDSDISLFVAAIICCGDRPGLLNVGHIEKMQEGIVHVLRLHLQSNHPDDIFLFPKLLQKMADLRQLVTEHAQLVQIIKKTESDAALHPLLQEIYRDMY
Human liver HepG2 cells are transiently transfected with multiple reporter transcription units (MRTUs) in 6-well plates using FuGene 6 reagent (Roche; 3 ml FuGene/1 mg DNA). The MRTU constructs are regulated by a cis-regulating element (promoter). […] A major difference between the CIS and TRANS system is that in CIS activities of endogenous TFs are measured, whereas the TRANS assay evaluates changes in activities of exogenous, chimeric NR-Gal4 proteins. […] At the end of 24 hour incubation, total RNA was isolated using TriZol reagent (Invitrogen). The isolated RNA is then reverse-transcribed using oligo(dT) primer and Mo-MLV reverse transcriptase (Invitrogen) with DNAse I (Ambion) treatment for 30 min. The one-tenth of the produced cDNA was amplified by PCR using Taq DNA polymerase (Invitrogen) and two reporter sequence-specific primers. The PCR products were fluorescently labeled by primer extension with 6-arboxyfluorescein (6-FAM) 5'-labeled reporter sequence-specific primer (2 min at 95 C, 20 s at 68 C and 10 min at 72 C) and these products were digested with 5U of HpaI (New England Biolabs) for 2h at 37 C. The fragments were purified using Qiaquick PCR columns (Qiagen), analyzed on an ABI 3130xL genetic analyzer (Applied Biosystems) with peak positions identified by using a set of X-rhodamine (ROX)-labeled MapMarker1000 molecular weight standards (BioVentures). The raw capillary electrophoresis data was processed using Attagraph software (Attagene).
Consider `O=S(=O)(OCC(F)F)C(F)(F)F`, for which the outcome was inactive. As for `O=C(O)C(F)(F)C(F)(F)OC(F)(F)F`, the outcome was inactive. On to `CN(C)Cc1ccccc1O`, for which the outcome was inactive. In the case of `CC(=O)Nc1ccc(N=Nc2cc(C)ccc2O)cc1`, the outcome was inactive.

`OCCCC(F)(F)C(F)(F)C(F)(F)C(F)(F)C(F)(F)C(F)(F)C(F)(F)F`: the call was inactive. As to `FC(F)(F)C(F)(F)CNCC(F)(F)C(F)(F)F`, the call was inactive. On the same count and under the same terms, the entry for `C=CC(=O)OCC(F)(F)C(F)(F)C(F)(F)C(F)(F)COC(=O)C=C` is “inactive”.

As to `O=S(=O)(O)C(F)(F)C(F)(F)C(F)(F)C(F)(F)C(F)(F)C(F)(F)C(F)(F)F`, the AC50 was 21.7 µM (active) and 24.7 µM (active). For `COC(=O)C1CCC(C(=O)OC)CC1` (stereo not given), the result was inactive. Regarding `O=C(Cl)C(F)(F)C(F)(F)C(F)(F)C(F)(F)C(F)(F)C(F)(F)C(F)(F)C(F)(F)F`, the AC50 was 10.3 µM (active). As to `O=C(O)C(F)(F)C(F)(F)C(F)(F)C(F)(F)C(F)(F)C(F)(F)C(F)(F)C(F)(F)C(F)(F)C(F)F`, the AC50 is 19.4 µM (active). Consider `C=C(C)C(=O)OCC(F)(F)C(F)(F)C(F)(F)F`, for which the result was inactive. Consider `FC(F)(F)C(F)(F)C(F)(F)C(F)(F)C(F)(F)C(F)(F)C(F)(F)C(F)(F)CCS`, for which the result was inactive.

Take `CCN(CC)c1ccc2c(C)cc(=O)oc2c1`: the outcome was inactive. The same measure, in the same setting: in the case of `O=C(O)C(F)(F)C(F)(F)C(F)F` it was “inactive”. With `C1COCCN1`, the compound was called inactive. On the same count and under the same terms, in the case of `CCCCCCS` it was “inactive”; in that of `CCCCCCC(C)OC(=O)CCCCC(=O)OC(C)CCCCCC` (stereo not given), “inactive”. `CCCCCCCCC(F)(F)C(F)(F)C(F)(F)C(F)(F)C(F)(F)C(F)(F)F`: the compound was called inactive. Regarding `O=C(O)C(F)(OC(F)(F)C(F)(OC(F)(F)C(F)(OC(F)(F)C(F)(F)C(F)(F)F)C(F)(F)F)C(F)(F)F)C(F)(F)F` (stereo not given), the outcome was inactive. For `Nc1ccc(Oc2cccc(Oc3ccc(N)cc3)c2)cc1`, the result was inactive.

On to `FC(F)(F)C(F)(F)C(F)(F)C(F)(F)C(F)(F)C(F)(F)CCS`, for which the outcome was inactive. Same read-out and setting: in the case of `FC(F)(F)C(F)(F)C(F)(F)C(F)(F)C(F)(F)C(F)(F)C(F)(F)Br` it was “inactive”; in that of `FC(F)(F)C(F)(F)C(F)(F)C(F)(F)C(F)(F)C(F)(F)C(F)(F)I`, “inactive”. On to `Cc1ccc(S(=O)(=O)NCl)cc1`, for which the call was inactive. Same read-out and setting: the entry for `CO[Si](OC)(c1ccccc1)c1ccccc1` is “inactive”; for `CCO[Si](CCC(F)(F)C(F)(F)C(F)(F)C(F)(F)C(F)(F)C(F)(F)F)(OCC)OCC` it is “inactive”; for `COC(=O)CCC(F)(F)C(F)(F)C(F)(F)C(F)(F)F` it is “inactive”. For `CC(C)c1ccccc1N`, the outcome was inactive.

For `CCCCC(CC)COP(=O)(O)OCC(CC)CCCC` (stereo not given), the AC50 is 16.5 µM (active). `O=C(O)C(F)(F)C(F)(F)C(F)(F)C(F)(F)C(F)(F)C(F)(F)C(F)(F)C(F)(F)Cl`: the AC50 is 20.2 µM (active) and 18.8 µM (active). On to `C=CC/C=C/C/C=C/C/C=C/C`, for which the result was inactive.

`NC(=O)C(F)(F)C(F)(F)C(F)(F)C(F)(F)F`: the result was inactive. As for `FC(F)(F)C(F)(F)C(F)(F)C(F)(F)C(F)(F)C(F)(F)C(F)(F)C(F)(F)F`, the call was inactive. On to `CC(C)=CCCC(C)CCOC(=O)C(C)C` (stereo not given), for which the call was inactive. Consider `O=S(=O)(OCCOC(F)(F)F)C(F)(F)F`, for which the call was inactive. Still for that read-out and setting: in the case of `O=C(O)C(F)(F)C(F)(F)F` it was “inactive”. Turning to `C#C[C@]1(O)CC[C@H]2[C@@H]3CCc4cc(OC)ccc4[C@H]3CC[C@@]21C`, the compound was classed as inactive. Consider `N=C(N)C(F)(F)C(F)(F)C(F)(F)C(F)(F)C(F)(F)C(F)(F)C(F)(F)F`, for which the call was inactive. On the same count and under the same terms, in the case of `OCCCC(F)(F)C(F)(F)C(F)(F)F` it was “inactive”.
